# Where “and” joins values, the source holds several entries; their conditions need not be identical. Identical values can stand only once. About 83,000 compounds went through this panel and 20% of them were active in at least one assay; those are over-represented in the sample as a whole.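 Cells were grown in 96-well plates and exposed to the test compound at a single concentration for 48 hours; results are reported as percent growth, with values below 10 considered active.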 Calls of active or inactive are those of the source.
# System: MDA-MB-468 breast
# Assay: NCI-60 one-dose screen, 48 h (100 = growth as untreated, 0 = no growth, -100 = all killed)
# Conditions: 10 µM unless noted
row,Compound,growth
1,O=C(Cn1cncn1)Nc1ccc(-c2nc3ccccc3s2)cc1,-29.7% (active)
2,COc1ccc(-c2csc3c2-n2cccc2C3=O)cc1O,-5.84% (active)
3,O=C(c1ccccc1)c1ccc(Cl)c([N+](=O)[O-])c1,77.7% (inactive)
4,CCCCCCNC(=O)Oc1ccc(/C(=C(\C)c2ccc(OC)cc2)c2ccc(OCCN(C)C)cc2)cc1,95.4% (inactive)
5,Clc1cccc(-c2nc(-c3cccs3)no2)c1,3.37% (active)
6,OC1CCc2c(-c3ccc4ncnc(N5CCc6cc(F)c(Cl)cc65)c4c3)cncc21 (stereo not given),9.18% (active)
7,CS(=O)(=O)c1ccc(-c2cnc3ccc(-c4cccc(S(C)(=O)=O)c4)nn23)cc1,6.54% (active)
8,COc1cc(NC2CCCCC2O)c2nc(-c3ccc(Cl)cc3)ccc2c1 (stereo not given),98.6% (inactive) and 62.5% (inactive)
9,c1n[nH]cc1-c1nc2ccc3[nH]ncc3c2c2c1CCCC2,15.2% (inactive)
10,CC(O)c1nc2c(c(=O)n(C)c(=O)n2C)n1C (stereo not given),105% (inactive)
11,CCCCCCCCNc1cccc2c1C(=O)c1ccccc1C2=O,95.4% (inactive)
12,C=C1C(=O)O[C@H]2[C@H]1CC/C(COC(=O)c1ccc(C#N)cc1)=C\CC[C@@]1(C)O[C@@H]21,-17.2% (active)
13,O=C(O)c1cn(C2CC2)c2cc(N3CCN(C(=O)CSc4nnc(-c5ccc(Cl)cc5)n4-c4ccccc4)CC3)c(F)cc2c1=O,101% (inactive)
14,COc1cc2c(c(O)c1Cl)C(=O)c1c(O)cc(C[C@H](C)O)cc1[C@H]2[C@H]1c2cc(C[C@H](C)O)cc(O)c2C(=O)c2c1cc(OC)c(Cl)c2O,-14.6% (active)
15,CCCNC(=O)Oc1ccc(/C(=C(/C)Cc2ccc(OC)cc2)c2ccc(OCCCN(C)C)cc2)cc1,73.6% (inactive)
16,CN(CCC#N)C(=O)Nc1ccccc1,109% (inactive)
17,C#C[C@]1(O)CC[C@H]2[C@@H]3CC=C4c5nc(Nc6ncccn6)sc5CC[C@]4(C)[C@H]3CC[C@@]21C,75.5% (inactive)
18,CC(C)=CCC[C@](C)(O)C1CC[C@]2(C)[C@@H]1CC[C@@H]1[C@@]3(C)CC/C(=N\OCCC#N)C(C)(C)[C@@H]3CC[C@]12C (stereo not given in full),83.2% (inactive)
19,CN(C)C(=S)SC(=S)N(C)C,91.4% (inactive) and 95.3% (inactive)
20,CN(C)c1ccc(-c2cc(-c3cccc(NS(C)(=O)=O)c3)nc(N)c2C#N)cc1,-20.1% (active)

row,Compound,growth
1,COc1ccc(-c2cc(-c3cc(OC)c(OC)c(OC)c3)c(C#N)c(=O)n2CCCCCC(=O)NO)cc1,97.4% (inactive)
2,Nc1ncnc2c1c(-c1cccc(Cl)c1)nn2CC(=O)N1CCOCC1,98.6% (inactive)
3,COC(=O)c1ccc(NC(=O)CSc2nc3ccccc3c(=O)n2-c2ccccc2)cc1,104% (inactive)
4,COc1cc(-c2nn(-c3cccc(NC(=O)CN4CCOCC4)c3)cc2-c2cccnc2)ccc1Cl,74.9% (inactive)
5,CCCCN1C=CCN(CCCC)C1,-1.66% (active)
6,Oc1ccccc1O,91.1% (inactive)
7,CC(=O)Nc1ccc(O)cc1,105% (inactive) and 111% (inactive)
8,CC(=O)Oc1ccccc1C(=O)N=C1[Se]CCCN1C(=O)c1ccccc1OC(C)=O,-19.2% (active)
9,COC(=O)CCCNCCCn1ccc2cc(NCc3cccc(-c4ccccc4)c3C)ccc21,53.4% (inactive)
10,CN1CCN(c2ccc(NC(=O)Nc3ccc4c(ccn4-c4cccc(C(N)=O)n4)c3)cc2C(F)(F)F)CC1,42.8% (inactive)
11,N#Cc1c2c(nn(-c3ccccc3)c1=O)C(O)=C([N+](=O)[O-])C(c1ccccc1)C2 (stereo not given),64.1% (inactive)
12,CC/C=C\C/C=C\C[C@H](O)C/C=C1/C(=O)C=C[C@@H]1C/C=C\CCCC(=O)OC,-51.7% (active)
13,COc1cc(C(=O)c2cc(C)c3[nH]c4ccc(C)cc4c3c2C)cc(OC)c1OC,-20.1% (active)
14,Cn1c(=O)c2c(c3ccccc31)OC(N)=C(C#N)C21C(=O)c2ccccc2C1=O,96.4% (inactive)
15,CC(=O)Nc1c(Cl)cc(Cl)c2c1Cc1cc([N+](=O)[O-])ccc1-2,94.9% (inactive)
16,O=C(O)c1ccc(-n2cc(CNc3ccc(C(F)(F)F)cc3)c(-c3ccccc3)n2)cc1,102% (inactive)
17,Cc1ccc(S(=O)(=O)Oc2ccc(Br)cc2Br)cc1,23.7% (inactive)
18,CCCCCCC1(/C=N/NC(N)=O)NC(=O)NC1=O (stereo not given),92.1% (inactive)
19,CCOc1ccccc1C(=O)/C=C/c1cc2ccccc2[nH]c1=O,-20.2% (active)
20,CC(=O)Nc1ccc(C)c(Nc2cc(-c3ccc(-n4cccn4)cc3)[nH]n2)c1,20% (inactive)

# From PubChem BioAssay (NCI)
